DAGLB inhibitor: diacylglycerol lipase beta (human) inhibition; HEK293T DAGLB membrane lysate, EnzChek fluorogenic substrate; actives 0.059% (n = 340,000); inhibition, % at 5.17 µM; in the data active = inhibition above about 34%;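 also: 0% = enzyme with vehicle and 100% = wells lacking enzyme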
Target sequence (Q8NCG7 whole entry, looked up): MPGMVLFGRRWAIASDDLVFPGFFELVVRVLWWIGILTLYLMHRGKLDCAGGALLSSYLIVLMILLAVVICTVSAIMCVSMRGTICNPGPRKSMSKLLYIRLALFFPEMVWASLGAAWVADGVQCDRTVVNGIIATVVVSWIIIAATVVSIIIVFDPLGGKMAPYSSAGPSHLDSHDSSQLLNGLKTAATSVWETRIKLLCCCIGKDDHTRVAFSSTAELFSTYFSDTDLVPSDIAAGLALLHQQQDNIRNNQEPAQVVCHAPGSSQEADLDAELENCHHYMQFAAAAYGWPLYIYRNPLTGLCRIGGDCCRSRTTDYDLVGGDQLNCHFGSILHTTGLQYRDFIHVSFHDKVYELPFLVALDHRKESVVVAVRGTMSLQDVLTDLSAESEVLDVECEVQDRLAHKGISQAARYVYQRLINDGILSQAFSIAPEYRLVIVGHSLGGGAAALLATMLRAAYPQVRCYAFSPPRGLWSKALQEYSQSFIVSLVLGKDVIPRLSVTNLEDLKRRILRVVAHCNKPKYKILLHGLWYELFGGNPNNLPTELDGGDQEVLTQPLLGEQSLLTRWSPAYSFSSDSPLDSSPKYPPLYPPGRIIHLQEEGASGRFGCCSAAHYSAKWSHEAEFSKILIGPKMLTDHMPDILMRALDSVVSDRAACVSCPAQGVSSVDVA
NadD inh: inhibitors of Staphylococcus aureus NadD | purified NadD enzyme, colorimetric absorbance read-out | inhibition, % at 20 µM | actives 0.78% (n = 360,000) | AID 602399; in the data active = inhibition above about 26%
HGIII-sPLA2 inh: Blocks human group III sPLA2 activity; Q9NZ20; QFRET BODIPY PC-A2 liposome hydrolysis, fluorescence; inhibition, % at 12.2 µM; actives 0.56% (n = 370,000);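 active = inhibition above mean plus 3 SD of compounds lying within the high and low control bounds, cut at about 19% in these data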;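 also: 0% = median of test compound wells and 100% = no enzyme DMSO wells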
ARNT TACC3 PPI: ARNT/TACC3 interaction disruption | Q9Y6A5 | AlphaScreen His-ARNT PAS-B/GST-TACC3 binding, luminescence; TACC3 fragment carries E629A point mutation | inhibition, % at 9.99 µM | actives 0.66% (n = 390,000) | AID 623870;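 active = mean inhibition of replicates at least 50% and at least half of replicates each reaching 50%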;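 also: 0% = complete ARNT plus TACC3 wells and 100% = ARNT alone without TACC3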
Neddyl block: cullin neddylation inhibition; TR-FRET cullin neddylation, biochemical; actives 0.58% (n = 360,000); AID 651699; P61081+Q13564; inhibition, % at 25 µM; in the data active = inhibition above about 36%
Neddyl conf: confirmation of human cullin neddylation inhibitors. shares compounds with Neddyl block. TR-FRET cullin neddylation biochemical assay. calls only at 25 µM. actives 13% (n = 1,800). AID 652217; in the data active = inhibition above about 40%;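 also: neddylation substrate is the cullin 1 ring ligase complex with SKP2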
Starred values were filed as active, the others as inactive; i = inactive; · = no result given; + = active, no number. This is a sample that favours compounds with a hit; in the whole collection about 2% have one here.

SMILES	DAGLB inhibitor	NadD inh	HGIII-sPLA2 inh	ARNT TACC3 PPI	Neddyl block	Neddyl conf
Cc1cc(C)c(-c2c(O)c3cccc4c3n(c2=O)CCC4)c(C)c1	-2	-2	-1	·	10	·
O=C(/C=C/c1ccccc1Cl)Nc1ccc2c(c1)C(=O)NC2=O	-2	13	11	·	·	·
NC(=S)N/N=C\c1ccccc1OCc1ccccc1	-1	3	12	-4	-8	·
CCOC(=O)c1oc2cc(O)cc(C)c2c1C	-4	-5	-45	-2	41*	+
CC1CCN(C(=O)CN2c3cccc4cccc(c34)S2(=O)=O)CC1	-1	3	-2	·	46*	·
O=C(NNc1ccccn1)C(=O)NNS(=O)(=O)c1ccc(F)cc1	-2	2	-3	63*	7	·
COc1ccc(CCNC(=O)C2(C)CCC(=O)N2Cc2ccc(F)cc2Cl)cc1OC (configuration not stated)	-1	2	14	-2	52*	i
Cc1ccc(S(=O)(=O)Nc2ccc3c(c2)C(=O)N([C@@H](C)CO)C[C@@H](C)[C@@H](CN(C)Cc2ccc(C(=O)O)cc2)O3)cc1	·	·	·	-5	·	·
COc1cc(F)ccc1-c1cc(C(=O)Nc2ccc(NC(C)=O)cc2)[nH]n1	·	0	3	·	54*	+
CCC(=O)N(C)C[C@H]1Oc2cc(C#CC(C)(C)O)ccc2S(=O)(=O)N([C@@H](C)CO)C[C@@H]1C	·	·	·	-3	·	·
O=C(CSc1ccccn1)N/N=C/c1cc([N+](=O)[O-])ccc1O	4	-1	-3	76*	-42	·
Fc1ccccc1/C=N/Nc1ncnc2nc[nH]c12	-3	-1	10	12	-25	·
CO[C@@H]1CN(C)C(=O)c2cc(NC(=O)C3CCOCC3)ccc2OC[C@@H](C)N(S(=O)(=O)c2ccc(C)cc2)C[C@H]1C	·	·	·	1	·	·
O=C1C(=O)c2ccccc2C(O)=C1CCCCl	0	-5	·	37*	-34	·
CCCSc1nnc(NC(=O)c2ccco2)s1	-1	8	4	-1	15	·
CC(C)NC(=O)Nc1ccc2c(c1)C(=O)N([C@@H](C)CO)C[C@@H](C)[C@@H](CN(C)Cc1ccncc1)OCCCC[C@H](C)O2	·	·	·	5	·	·
Cc1ccc(S(=O)(=O)N(C)C[C@H]2OCCCC[C@@H](C)Oc3ccc(NC(=O)Nc4ccccc4)cc3C(=O)N([C@@H](C)CO)C[C@H]2C)cc1	·	·	·	-4	·	·
CC(=O)c1ccc2c(c1)C1C=CCC1C(c1ccc(S(=O)(=O)N3CCOCC3)cc1)N2 (configuration not stated)	7	29	0	-5	-8	·
COc1ccc(/C=C/c2nnc(NC(C)=O)s2)cc1	-6	-7	-1	-3	43*	i
CC1(C)Oc2cc3oc(=O)ccc3cc2C[C@@H]1O	0	1	16	-2	52*	·
CC(C)C[C@H](NC(=O)c1nc[nH]c1C(=O)N[C@@H](CCCCN)C(=O)OC(C)(C)C)C(=O)OC(C)(C)C	3	1	·	8	-7	·
C[C@@H]1CN([C@@H](C)CO)C(=O)c2cc(-c3cncnc3)cnc2O[C@H]1CN(C)C(=O)Nc1ccc2c(c1)OCO2	·	·	·	-7	·	·
CC/C(=N\Nc1ccnc2cc(Cl)ccc12)c1ccc(O)cc1	-2	-12	0	12	41*	i
Cc1ccc(C(=O)NNC(=O)c2ccco2)cc1	-2	-4	18	-4	10	·
C=CCn1c(O)c(N=Nc2ccccc2O)c2ccccc21	17	-7	4	8	-66	·
COc1ccc2oc(C(=O)NC(C)(C)C)c(C)c2c1	-3	2	1	-8	44*	i
CCCN1C[C@@H](C)[C@@H](OC)CN(C)C(=O)c2ccc(NC(=O)c3cccc(OC)c3)cc2OC[C@H]1C	·	·	·	4	·	·
COc1cc(OC)cc(-c2c(-c3cccs3)c3cc(-c4ccc(SC)cc4)ccc3n2C)c1	3	16	4	-6	-68	·
COCCCNC(=O)CCC(=O)Nc1ccc2nc(N3CCOCC3)cc(C)c2c1	-1	-1	5	-1	·	·
COc1ccc(/C=C\c2cc(OC)c(OC)cc2CC[N+](C)(C)C)cc1OC	1	-4	7	-5	43*	i

Source: PubChem (several laboratories)
